# Only some compounds are listed: those with a hit (about 7.9% of all), similar ones and a draw of the others.
# Lassa entry inh = blocks Lassa virus binding to or entry into cells; Lassa virus pseudotype entry inhibition, cell reporter; Potency, µM (top dose mostly 37.9 µM), without a hit: at the highest dose activity change, negative = inhibition, hits mostly inhibitors; AID 540256; 1.2% of 300,000 active; calls by dose curve; tested in HEK293 cells; note: potency is the fitted concentration of half-maximal effect; nearly all actives have a fitted effect of over 50% in size
# Marburg entry inh = inhibitors of Marburg virus binding or cell entry; 1.8% of 300,000 active; Potency, µM (doses to about 37.8 µM), without a hit: at the top dose activity change, negative = inhibition, most hits filed as inhibitors; AID 540276; Marburg virus pseudotyped entry inhibition, cell reporter; calls by dose curve; tested in HEK293 cells; note: potency is the fitted concentration of half-maximal effect
# HCMV inh = inhibitors of human cytomegalovirus; HFF cells, HCMV-luciferase reporter, 72 h; active compounds read low; activity change, negative = inhibition, % at 57.5 µM; 4.5% of 410,000 active; AID 1259415; in the data active = activity change below about -60%; inconclusive = no clear call, values can overlap the other calls; inactive = above about -39%
#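 Steps: HFFs plated, 16 h 37C; compounds added; HCMV-luciferase added to MOI 1 PFU/cell; 72 h 37C; OneGlo reagent, 5 min room temperature; luminescence read, normalized to controls.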
# FMDV antiviral = antivirals against foot and mouth disease virus | AID 1159524 | Potency, µM (series often up to 57.9 µM), for the others: at the top dose activity change, negative = inhibition, most hits filed as inhibitors | 1.2% of 410,000 active | FMDV antiviral cell-based qHTS; calls by dose curve; tested in HEK293T cells; note: read-out not given here; potency is the fitted concentration of half-maximal effect; nearly all actives have a fitted effect of over 45% in size
# HCV inh = inhibitors of hepatitis C virus infection; Huh7.5.1 HCVcc-Cre infection, luciferase reporter, 44 h; Potency, µM (titrated, usually from 41.8 µM), without a hit: at the top dose activity change, negative = inhibition, hits mostly inhibitors; 3.4% of 340,000 active; active = well fitted inhibition curve with a large enough effect; inconclusive = small, poorly fitted or top-dose-only effect, or another doubt; inactive = no such curve, though single readings can be large or run the other way; note: potency is the fitted concentration of half-maximal effect
#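 Infectious HCVcc-Cre (~0.5 moi) was added to cells just after compound, with cells seeded 4 h earlier at 1,000 per well. Luciferase activity after 44 h culture reported infection; substrate was incubated 15 min at room temperature before reading.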
# * = called active by the depositor; ? = inconclusive; nt = not tested or not shown; + = active, no number; ! = a repeat was not active; [ ] = another dose, or the depositor's remark. % is set by controls: 0 for no effect and ±100 for the full control effect.
SMILES,Lassa entry inh,Marburg entry inh,HCMV inh,FMDV antiviral,HCV inh
CC1CCN(S(=O)(=O)c2ccc3c(c2)N(CC(=O)NCCN(C)C)C(=O)CS3)CC1,nt,4%[46.1 µM],0,-12%,nt
Cc1cc(S(=O)(=O)N(Cc2ccc(C(C)C)cc2)CC2CCCO2)ccc1-n1cnnn1 (stereo not drawn),?,?,-77*,nt,?
Cc1ccc(Nc2nc3ccccc3c(=O)s2)cc1C,6%,1%,-73*,31%,9%
CCn1cc(C(=O)OCC(=O)NCc2ccccc2Cl)c(=O)c2ccc(C)nc21,-13%,8%[46.1 µM],-102*,-23%,-13%
O=C(/C=C\c1ccc(O)cc1)c1ccc(O)cc1O,nt,10µM*,nt,nt,nt
CC1(CO)COC2(OC1)C(=O)Nc1ccccc12 (stereo not drawn),1%[46.1 µM],4%,-76*,-5%,7%
CCCCCn1c(=O)[nH]c2cc(C(=O)NCc3ccc(F)cc3)ccc2c1=O,2%[46.1 µM],5%[46.1 µM],4,-16%,nt
CCC1CC(/C(C)=N/NC(N)=O)OC1=O (stereo not drawn),-12%,6%,4,-6%,4%
COc1cccc(OCCNc2cc(N3CCOCC3)ccc2[N+](=O)[O-])c1,23%,10%,31,-1%,14µM*
CCc1cccc(CC)c1NC(=S)NCCc1c(C)[nH]c2ccccc12,?,?,-71*,16%,?
COc1ccc(NC(=O)c2cccc3c(-c4ccc(O)c(OC)c4)coc23)cc1,nt,nt,20,-5%,nt
CCc1ccc(C(=O)COC(=O)C(Cc2c[nH]c3ccccc23)NC(=O)c2ccc(CC)cc2)cc1 (stereo not drawn),?,nt,?,21%,nt
CCCN1C(C)C(C(=O)OCC)=CN(Cc2cccc(I)c2)S1(=O)=O (stereo not drawn),nt,nt,nt,4µM*,?
Cc1noc(/C=C/c2ccccc2F)c1S(=O)(=O)N1CCC(C(=O)NCc2ccco2)CC1,3%[46.1 µM],nt,-13,2%,nt
Cc1ccc(C(=O)N/N=C/c2ccc(-c3cccc(C(F)(F)F)c3)o2)cn1,?,?,?,32µM*,?
CC(C)N(C(=O)Cn1cc(SCC(=O)Nc2ccccc2C(F)(F)F)c2ccccc21)C(C)C,24%[46.1 µM],nt,-13,0%,nt
Cc1ccc(NC2=Nc3ccccc3CS2)cc1,?,10µM*,-3,-28%,-12%
Cc1ccc(N2C(=O)c3[nH]nc(-c4ccc(Cl)cc4)c3C2c2ccc(F)cc2)cc1 (stereo not drawn),?,?,-105*,?,nt
NC1=NC(=Nc2ccccc2)c2ccccc21,13µM*,?,29,?,1%
Oc1ccccc1-c1nnc(SCCN2CCOCC2)n1Cc1ccccc1,-20%,-29%,-64*,60%,?
N#C/C(=C(/O)COC(=O)c1ccc(O)cc1)c1nc2ccccc2[nH]1,nt,nt,-2,2%,9%
Cc1cc(F)ccc1S(=O)(=O)Nc1ccc2c(c1)CCCN2C(=O)c1cccs1,?,nt,?,-21%,nt
O=C(Nc1ccc(F)cc1)c1sc(Cl)nc1-c1ccccc1,-3%,11%,-5,-14%,-10%
COc1ccc(OCCSc2nnc(C)n2-c2ccccc2)cc1,9.2µM*,?,-13,-16%,1%
COCC(C)n1c(C)cc(C(=O)COC(=O)c2cnc(Cl)c(Cl)c2)c1C (stereo not drawn),nt,nt,-23,-22%,?
SMILES,Lassa entry inh,Marburg entry inh,HCMV inh,FMDV antiviral,HCV inh
O=C(Nc1cc(Sc2nc3ccccc3s2)cc([N+](=O)[O-])c1)c1ccccc1,-17%,?,-36,?,?
CCOc1ccc(Br)cc1S(=O)(=O)Nc1cccc(S(=O)(=O)N(C)c2ccccc2)c1,-28%,7.9µM*,-20,-19%,-23%
COc1ccc(-c2[nH]c(-c3ccc(Cl)cc3)nc2SCC(=O)NCC2CCCO2)cc1 (stereo not drawn),-12%[46.1 µM],-25%[46.1 µM],-10,8%,nt
COc1ccc(S(=O)(=O)N2CCOC2CNC(=O)C(=O)NCCc2ccc(OC)c(OC)c2)cc1C (stereo not drawn),?,?,-39,?,11µM*
CN1/C(=C/C=C/c2n(C)c3cc([N+](=O)[O-])c([N+](=O)[O-])cc3[n+]2C)C(C)(C)c2ccccc21,nt,nt,-67*,?,nt
CC(CC(=O)NCc1ccc(Cl)cc1)CC1=NS(=O)(=O)c2ccccc2N1 (stereo not drawn),-13%[46.1 µM],nt,-8,7%,nt
O=C(CSCc1nc2ccccc2[nH]1)Nc1ccc2ccccc2c1,-16%,13%,0,3%,?
O=C(OCc1nc2ccccc2s1)c1cccs1,5%,16%,-62*,11%,15%
O=C1C=CC(=O)c2c(O)cccc21,nt,nt,nt,1%,nt
O=c1c2c3nc4ccccc4nc3n(/N=C/c3ccccn3)c2ncn1-c1ccccc1,?,5.6µM*,-27,?,-85%
CCCCC(C)n1[nH]c(=O)c2c(C)cc(C)nc21 (stereo not drawn),?,7%,-38,-20%,-3%
Cn1c(=O)c2c(nc(N3CCCCCC3)n2Cc2cccc3ccccc23)n(C)c1=O,-24%,?,?,28µM*,?
COC(=O)c1c(C)nc2c(c(SC)nn2-c2ccccc2)c1N,-9%,?,-19,-19%,11µM*
CN1CCN(c2ccc(NC(=O)N3CCc4ccccc43)cc2)CC1,-31%[46.1 µM],?,-78*,18µM*,8%
CCNC(=O)N[C@H]1CC[C@@]23CCCN2C(=O)CCC[C@H]3C1Cc1ccccc1 (stereo partly drawn),nt,nt,-6,nt,nt
COc1cc([C@@H]2C(C(C)=O)=C(O)C(=O)N2c2ccc(Br)cn2)ccc1O,nt,-9%,nt,nt,nt
Cc1nc(Nc2ccc(S(N)(=O)=O)cc2)sc1C(=O)Nc1ccccc1,?,-29%[46.1 µM],-69*,?,?
O=C(C1CCCN(Cc2ccc(Br)cc2)C1)N1CCCCC1 (stereo not drawn),nt,nt,?,?,11µM*
COc1cccc(/C=C2\SC(=S)N(CCCC(=O)N(CCO)c3ccccc3)C2=O)c1,nt,nt,-97*,0%,?
CN(C)c1ccc(Nc2ncnc3sc4c(c23)CCCC4)cc1,-13%[46.1 µM],nt,-90*,?,nt
COc1ccc(CCNC(=O)C2(C)CCC(=O)N2CCC(C)C)cc1OC (stereo not drawn),nt,nt,-100*,-6%,-3%
Cc1ccc(S(=O)(=O)NCC(=O)N/N=C/c2ccccc2O)cc1,7.3µM*,?,-22,-7%,-87%
O=C(NNC(=S)Nc1ccc(Cl)cc1Cl)c1ccncc1,19%,?,-2,30%,14%
Cc1nc(N)sc1-c1csc(Nc2ccc(Cl)cn2)n1,-9%,?,-18,15%,8.9µM*

# Bioassay records: PubChem BioAssay, National Center for Advancing Translational Sciences (NCATS)
